Source: PubChem BioAssay
Values joined by “and” are separate entries in the source; they are usually repeats but may differ in a detail not shown here. Identical values can stand only once. Active and inactive are the calls of the source.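 The calls were made as follows, unless noted: active = compound that reduces growth-factor-driven endothelial tube area in a mixed cell culture, no cutoff stated; inactive = the rest.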

Experiments:
[1] = Wnt pathway potentiators raising nuclear beta-catenin – imaging, WNT3A-conditioned medium, mouse C2C12, NPC library, primary screen (AID 1117326; in the data active = nuclear beta-catenin stimulation mostly above about 4.2%, no sharp cut-off; inactive = mostly below about 10%); conditions: stronger effect = higher value
[2] = stimulators of insulin release from INS-1E, primary screen, cell-based, 5 mM glucose, NPC library (AID 1117329;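 active = compound raises insulin release from rat beta cells at 5 mM glucose, no numeric limit stated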); conditions: rat INS-1E insulin secretion, at 10 µM, stronger effect = higher value
[3] = growth inhibition of GSK3B-pretreated HCT116 cells – cell-based, CellTiter-Glo, 0.2 to 20 µM (AID 1117336;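 active = compounds lowering colon cancer cell viability after pretreatment blocking the GSK3B kinase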); conditions: HCT116 viability after GSK3B inhibitor, at 20 µM, stronger effect = higher value
[4] = inhibition of endothelial tube formation, primary screen, imaging, VEGF stimulated, CD31 staining, tube area, NPC library (AID 1117340); conditions: VEGF-stimulated ADSC/ECFC co-culture, at 10 µM, stronger effect = higher value
[5] = GLP1 release stimulators, primary, NCI-H716, NPC library (AID 1117341;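 active = compound raises GLP1 secretion from the human gut endocrine cells, with no numeric limit stated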); conditions: NCI-H716 cells, at 10 µM, stronger effect = higher value
[6] = HCT116 colon cancer cell growth inhibition, primary screen, CellTiter-Glo luminescence, NPC library (AID 1117342;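 active = compounds that lower survival of HCT116 colon cancer cells in the luminescence readout, no numeric limit stated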); conditions: at 20 µM (top of the series)
[7] = reduced SW480 viability measured with CellTiter-Glo, NPC library, primary (AID 1117343;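 active = compounds that lower viability of the colon cancer cells in the luminescence readout, with no numeric limit stated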); conditions: CellTiter-Glo luminescence; at 20 µM (top of the series)
[8] = NPC library primary testing for decreased DLD-1 cell viability via CellTiter-Glo (AID 1117346;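 active = compounds that lower survival of DLD-1 colon cancer cells in the luminescence readout, no cutoff given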); conditions: DLD-1 viability, CellTiter-Glo luminescence; at 20 µM (top of the series)
[9] = EMT-state selective cytotoxicity in co-culture – imaging, PC-3E GFP, TEM4-18 mCherry, primary screen (AID 1345086;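 active = compounds killing one labelled cell type while sparing the other, by normalised counts and ratio limits, not self-fluorescent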;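 as to all read-outs here: cells exposed to compound for 72 h before imaging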;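 as to red/green cell ratio (normalised): normalised mesenchymal count divided by normalised epithelial count so high means epithelial killing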); conditions: PC-3E GFP / TEM4-18 mCherry co-culture, imaging cell counts, at 1 µM; for red/green cell ratio (normalised): actives lie on both sides
[10] = viability loss with induced miR-34 in A549 – imaging, A549 dox-inducible miR-34, nuclei and caspase counts, primary screen (AID 1347080;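 active = compounds whose cell count with miR-34 switched on is under 0.7 times the count with it off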); conditions: A549 miR-34 inducible, Hoechst nuclei count, 48 h
[11] = molecular target: NAD(+) hydrolase SARM1 (Homo sapiens) (UniProt Q6SZW1); experiment: blocking NAD cleavage by SARM1 SAM-TIR – cell lysate, NAD-Glo luminescence (AID 1508614;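 active = compound whose remaining NAD level is above about 45 nM, limit read from the data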;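 also: higher remaining NAD means stronger inhibition of SARM1 NADase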); conditions: SAM-TIR HEK293T lysate NADase, at 1 µM, stronger effect = higher value
Chain of NAD(+) hydrolase SARM1 (Homo sapiens) (Q6SZW1 whole entry, looked up): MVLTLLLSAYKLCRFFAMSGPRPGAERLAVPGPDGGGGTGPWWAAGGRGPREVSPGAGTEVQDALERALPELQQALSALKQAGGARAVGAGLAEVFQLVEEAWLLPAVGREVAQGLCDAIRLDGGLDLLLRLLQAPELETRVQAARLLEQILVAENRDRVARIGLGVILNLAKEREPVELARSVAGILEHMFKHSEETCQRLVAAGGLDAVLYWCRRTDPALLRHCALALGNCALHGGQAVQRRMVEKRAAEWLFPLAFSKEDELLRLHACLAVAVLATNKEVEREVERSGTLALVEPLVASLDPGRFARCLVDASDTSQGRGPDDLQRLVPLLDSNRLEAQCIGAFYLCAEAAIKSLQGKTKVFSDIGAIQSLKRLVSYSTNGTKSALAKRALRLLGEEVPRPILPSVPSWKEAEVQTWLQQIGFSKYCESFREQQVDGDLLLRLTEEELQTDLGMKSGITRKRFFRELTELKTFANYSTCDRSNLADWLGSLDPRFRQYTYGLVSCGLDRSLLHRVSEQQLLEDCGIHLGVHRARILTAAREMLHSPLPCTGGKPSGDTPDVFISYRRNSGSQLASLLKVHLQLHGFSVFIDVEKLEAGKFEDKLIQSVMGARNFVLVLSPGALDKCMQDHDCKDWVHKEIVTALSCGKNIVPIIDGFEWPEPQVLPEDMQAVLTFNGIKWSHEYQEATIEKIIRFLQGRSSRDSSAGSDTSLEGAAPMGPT

[12] = galactose survival enhancers in mitochondrial complex I cybrids – cell-based, galactose medium, ATP luminescence, primary screen (AID 1645843;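 active = z-score of at least 1.8 in each of two replicates, scored against plate mean and spread of sample wells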;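 also: positive z means more ATP and so rescue of galactose-driven cybrid death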); conditions: complex I mutant cybrid cells, 72 h, stronger effect = higher value
[13] = P. berghei load reduction in hepatocytes – cell-based, HepG2, luciferase luminescence, HepG2 viability, primary screen (AID 624349; in the data active = parasite load remaining mostly below about 12%, no sharp cut-off; inactive = mostly above about 10%;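 also: 100% = mean of DMSO negative control wells on the same plate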); conditions: P. berghei liver stage in HepG2, luciferase luminescence, concentration not given here; parasite load remaining: stronger effect = lower value; viability: measured here: HepG2 viability without parasites
[14] = MELAS cybrid and Rieske KO viability enhancers – cell-based, MELAS cybrids, Rieske KO mouse fibroblasts, CellTiter-Glo, primary screen (AID 1508586;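 active = mean z-score across replicates of 1.96 or higher in either the MELAS or the Rieske mutant cell line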;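 also: z relative to plate mean and SD of compound and empty wells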); conditions: low glucose
[15] = molecular target: Mitogen-activated protein kinase 7 (Homo sapiens) (UniProt Q13164); experiment: Gal4-ERK5 driven luciferase induction – cell-based, HTS, primary screen (AID 1508626;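 active = luciferase signal above three times the same-plate solvent-only control wells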;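 also: luciferase driven by Gal4-ERK5 fusion binding five Gal4 sites before minimal TATA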); conditions: HeLa Gal4-ERK5 transactivation, 18 h, at 5 µM, stronger effect = higher value
Chain of Mitogen-activated protein kinase 7 (Homo sapiens) (Q13164 whole entry, looked up, the tested form may be a part): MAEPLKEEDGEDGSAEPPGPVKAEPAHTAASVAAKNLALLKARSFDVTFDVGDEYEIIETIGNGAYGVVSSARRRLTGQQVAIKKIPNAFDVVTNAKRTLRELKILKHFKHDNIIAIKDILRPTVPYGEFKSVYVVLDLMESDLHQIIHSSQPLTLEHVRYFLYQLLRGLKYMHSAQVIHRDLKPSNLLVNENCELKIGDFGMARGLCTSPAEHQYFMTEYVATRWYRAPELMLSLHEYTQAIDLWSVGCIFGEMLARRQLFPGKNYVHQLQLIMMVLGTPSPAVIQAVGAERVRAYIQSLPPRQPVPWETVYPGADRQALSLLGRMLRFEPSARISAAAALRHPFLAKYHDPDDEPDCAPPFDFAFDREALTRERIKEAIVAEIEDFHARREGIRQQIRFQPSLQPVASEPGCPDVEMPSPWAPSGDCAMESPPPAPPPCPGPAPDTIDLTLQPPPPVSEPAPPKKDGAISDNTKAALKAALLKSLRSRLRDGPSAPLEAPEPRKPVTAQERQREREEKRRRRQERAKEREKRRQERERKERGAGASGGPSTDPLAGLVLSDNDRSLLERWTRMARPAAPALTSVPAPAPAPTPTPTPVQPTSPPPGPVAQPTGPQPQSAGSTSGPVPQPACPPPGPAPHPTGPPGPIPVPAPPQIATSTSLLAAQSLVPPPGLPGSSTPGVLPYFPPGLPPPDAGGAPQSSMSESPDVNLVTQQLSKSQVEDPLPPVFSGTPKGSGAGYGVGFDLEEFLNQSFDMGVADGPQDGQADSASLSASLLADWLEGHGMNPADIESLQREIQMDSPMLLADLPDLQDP

[16] = measured here: epithelial PC-3E GFP cell survival
[17] = measured here: mesenchymal TEM4-18 mCherry cell survival
[18] = measured here: relative caspase fold change +Dox/-Dox
[19] = measured here: total cells with miR-34 induction, stronger effect = lower value
[20] = measured here: total cells without miR-34 induction
[21] = MELAS cybrid survival, CellTiter-Glo 48 h, stronger effect = higher value
[22] = Rieske KO mouse fibroblast survival, CellTiter-Glo 72 h

NP(N)(=O)NC(=O)c1ccc(F)cc1
nuclear beta-catenin stimulation ([1]; at 10 µM): 0.1% (inactive) | nuclear beta-catenin stimulation ([1]; stimulation, at 2 µM): 0.9% | insulin secretion stimulation [2]: -0.7% (inactive) | viability decrease [3]: -1.25% (inactive) | tube area decrease [4]: -20.9% (inactive) | GLP1 secretion stimulation [5]: 1.1% (inactive) | inhibition of viability [6]: -0.3% (inactive) | viability decrease (inhibition) [7]: 31.5% (inactive) | viability decrease (inhibition) [8]: 6.6% (inactive) | red/green cell ratio (normalised) [9]: 0.99 (inactive) | normalised cell number [9, 16]: 0.92 | normalised cell number [9, 17]: 0.91 | fold change ([10]; stronger effect = lower value): 0.935 (inactive) and 0.913 (inactive) | fold change [10, 18]: 0.958 and 0.851 | cell count [10, 19]: 8980 and 8200 | cell count [10, 20]: 9600 and 8990 | remaining NAD [11]: 10 nM (inactive) | z-score [12]: -0.31 (inactive)

O=C1C2CC=CCC2C(=O)N1SC(Cl)(Cl)Cl (centres undefined)
nuclear beta-catenin stimulation ([1]; at 10 µM): 14.9% (active) | nuclear beta-catenin stimulation ([1]; stimulation, at 2 µM): 44.5% | insulin secretion stimulation [2]: 0.6% (inactive) | viability decrease [3]: 98.9% (active) | tube area decrease [4]: 108% (active) | GLP1 secretion stimulation [5]: 0.3% (inactive) | inhibition of viability [6]: 99.3% (active) | viability decrease (inhibition) [7]: 102% (active) | viability decrease (inhibition) [8]: 102% (active) | red/green cell ratio (normalised) ([9]; counts scaled to control wells, 1 = unselective): 1.09 (inactive) | normalised cell number [9, 16]: 1.03 | normalised cell number [9, 17]: 1.13

NC1=NC(=O)C(c2ccccc2)O1 (centres undefined)
parasite load remaining [13]: 109% (inactive) | viability [13]: 79.6% | nuclear beta-catenin stimulation ([1]; at 10 µM): 1% (inactive) | nuclear beta-catenin stimulation ([1]; stimulation, at 2 µM): 0.5% | insulin secretion stimulation [2]: -0.9% (inactive) | viability decrease [3]: -2.4% (inactive) | tube area decrease [4]: 1.1% (inactive) | GLP1 secretion stimulation [5]: 3.5% (inactive) | inhibition of viability [6]: -21.1% (inactive) | viability decrease (inhibition) [7]: 36.7% (inactive) | viability decrease (inhibition) [8]: -5.1% (inactive) | fold change ([10]; stronger effect = lower value): 0.967 (inactive) | fold change [10, 18]: 2.22 | cell count [10, 19]: 9620 | cell count [10, 20]: 9950 | z-score [12]: 0.395 (inactive)

COc1cccc([C@@]2(O)CCCC[C@@H]2CN(C)C)c1
nuclear beta-catenin stimulation ([1]; at 10 µM): 4.3% (inactive) | nuclear beta-catenin stimulation ([1]; stimulation, at 2 µM): 1.4% | insulin secretion stimulation [2]: 9.4% (inactive) | viability decrease [3]: 34.1% (inactive) | tube area decrease [4]: -7.2% (inactive) | GLP1 secretion stimulation [5]: 4.9% (inactive) | inhibition of viability [6]: 30.7% (inactive) | viability decrease (inhibition) [7]: 75.1% (active) | viability decrease (inhibition) [8]: 20.8% (inactive) | fold change ([10]; stronger effect = lower value): 0.937 (inactive) | fold change [10, 18]: 0.969 | cell count [10, 19]: 10100 | cell count [10, 20]: 10700 | z-score [14, 21]: 0.879 (inactive) and 0.255 (inactive) | z-score [14, 22]: 0.166 and -0.539 | remaining NAD [11]: 10 nM (inactive) | luciferase signal [15]: 40 AU (inactive) | z-score [12]: 0.845 (inactive)

c1ccc(C2CC2)c(OCC2=NCCN2)c1
parasite load remaining [13]: 45.2% (inactive) | viability [13]: 96.5% | nuclear beta-catenin stimulation ([1]; at 10 µM): 1.3% (inactive) | nuclear beta-catenin stimulation ([1]; stimulation, at 2 µM): 0.6% | insulin secretion stimulation [2]: -0.5% (inactive) | viability decrease [3]: -54.5% (inactive) | tube area decrease [4]: -3.7% (inactive) | GLP1 secretion stimulation [5]: 10.4% (inactive) | inhibition of viability [6]: 5.23% (inactive) | viability decrease (inhibition) [7]: 7% (inactive) | viability decrease (inhibition) [8]: -2.1% (inactive) | z-score [14, 21]: -0.68 (inactive) | z-score [14, 22]: -0.25 | z-score [12]: -0.075 (inactive) and 0.06 (inactive) and 0.195 (inactive)

C[N+]1(C)[C@@H]2CC[C@H]1CC(OC(=O)C(CO)c1ccccc1)C2 (some centres undefined)
nuclear beta-catenin stimulation ([1]; at 10 µM): 0.5% (inactive) | nuclear beta-catenin stimulation ([1]; stimulation, at 2 µM): -0.7% | insulin secretion stimulation [2]: 3.3% (inactive) | viability decrease [3]: -5.8% (inactive) | tube area decrease [4]: -7.8% (inactive) | GLP1 secretion stimulation [5]: 2.8% (inactive) | inhibition of viability [6]: 12.1% (inactive) | viability decrease (inhibition) [7]: -13.2% (inactive) | viability decrease (inhibition) [8]: 13.1% (inactive) | remaining NAD [11]: 10 nM (inactive) | luciferase signal [15]: 60 AU (inactive)
